Measured values from PubChem BioAssay.
Calls of active or inactive are those of the source.

Key:
[1] = tested on: Plasmodium falciparum Sir2 (PF13_0152, Sir2A); experiment: pfSir2 binders on small-molecule microarrays, primary screen, biochemical, small-molecule microarray, 635 nm fluorescence (AID 1098); conditions: small-molecule microarray binding, fluorescence 635 nm; higher = more signal;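 further: score merges spot fluorescence intensity with its signal-to-noise ratio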
[2] = small-molecule microarray binders of probe aDKK1, primary screen, biochemical, biotinylated probe, 635/667 nm fluorescence (AID 1099); conditions: higher = more signal;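 further: score merges 667nm spot fluorescence with signal to noise across triplicate slides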
[3] = small-molecule microarray binders of probe aCHRDL2, primary screen, biochemical, biotinylated probe, 635/667 nm fluorescence (AID 1100); conditions: higher = more signal
[4] = splicing luciferase reporter signal modulators, primary screen, spliceosome inhibition project, cell-based, HEK293, splice +/- reporter (AID 1101); conditions: luminescence, 24 h, higher = more signal, called active from +8 up or from −8 down;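 further: HEK293 cells carrying a splicing-competent luciferase reporter gene; test concentration not given here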
[5] = target: Fibroblast growth factor 10 (Homo sapiens) (UniProt O15520); experiment: FGF10 binders on small-molecule microarrays, primary screen, biochemical, small-molecule microarray, 635 nm fluorescence (AID 1102); conditions: FGF10 binding, fluorescence 635 nm, higher = more signal
[6] = tested on: glycogen synthase kinase-3 (GSK3A per assay name; protocol says GSK3B); experiment: GSK3 binders on small-molecule microarrays, primary screen, biochemical, small-molecule microarray, 635 nm fluorescence, GSK3A (AID 1103); conditions: small-molecule microarray binding, fluorescence 635 nm; higher = more signal; further: the record names both GSK3A and GSK3B
[7] = target: Epidermal growth factor receptor (Homo sapiens) (UniProt P00533); experiment: EGFR binders on small-molecule microarrays, primary screen, biochemical, small-molecule microarray, 635 nm fluorescence (AID 1104); conditions: EGFR binding, higher = more signal;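 further: score merges 667 nm emission intensity with spot signal to noise over triplicate slides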
[8] = target: Follistatin-related protein 3 (Homo sapiens) (UniProt O95633); experiment: FSTL3 binders on small-molecule microarrays, primary screen, biochemical, small-molecule microarray, 635 nm fluorescence (AID 1105); conditions: FSTL3 binding, higher = more signal;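 further: score merges emission near 667 nm and signal to noise per printed spot across three slides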
[9] = target: Dickkopf-related protein 1 (Homo sapiens) (UniProt O94907); experiment: DKK1 binders on small-molecule microarrays, primary screen, biochemical, small-molecule microarray, 635 nm fluorescence scan (AID 1106); conditions: DKK1 binding, higher = more signal;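 further: score merges emission near 667 nm with signal to noise over three replicate slides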
[10] = tested on: Inhibin beta A chain (activin A); experiment: INHBA (activin A) binders on microarrays, primary screen, biochemical, small-molecule microarray, 635 nm fluorescence scan (AID 1107); conditions: small-molecule microarray binding, higher = more signal;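 further: mouse activin A protein probed at 4.33 µg/mL on printed slides; score merges bound-protein fluorescence near 667 nm with spot signal-to-noise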
[11] = tested on: Human papillomavirus type 1a protein E7 (residues 44-93); experiment: HPV1a E7 fragment binders on microarrays, primary screen, biochemical, small-molecule microarray, residues 44-93, 635 nm fluorescence (AID 1108); conditions: small-molecule microarray binding, fluorescence 635 nm; higher = more signal;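 further: E7 fragment applied at 1 µg/mL in TBST for 1 h at 4 C; score combines spot fluorescence with its signal to noise ratio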
[12] = modulators of HCV replicon luciferase signal, primary screen, HCV replication inhibitor project, Huh7 cells, luciferase reporter (AID 1109); conditions: 48 h, higher = more signal;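 further: huh7 hepatoma cells harbouring a luciferase neomycin HCV replicon reporter; luciferase luminescence as measure of HCV replicon replication; test concentration not given here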
[13] = target: Left-right determination factor 2 (Homo sapiens) (UniProt O00292); experiment: LEFTY2 binders on small-molecule microarrays, primary screen, biochemical, small-molecule microarray, 635 nm fluorescence scan (AID 1110); conditions: LEFTY2 binding, higher = more signal
[14] = target: Calmodulin-1 (Homo sapiens) (UniProt P0DP23); experiment: CALM1 binders on microarrays, EGTA buffer, profiling panel, biochemical, small-molecule microarray, Cy5-labelled CALM1 (AID 1111); conditions: Cy5-CALM1 binding fluorescence, higher = more signal;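 further: labelled calmodulin applied in Tris saline Tween buffer holding calcium plus EGTA and DTT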
[15] = target: Calmodulin-1 (Homo sapiens) (UniProt P0DP23); experiment: calcium-bound CALM1 binders on microarrays, profiling panel, artefact control for SMM control-protein annotation, biochemical, small-molecule microarray, Cy5-labelled CALM1, plus calcium (AID 1112); conditions: Cy5-CALM1 binding fluorescence, higher = more signal;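 further: score merges spot fluorescence with signal to noise from triplicate slides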
[16] = small-molecule microarray binders of probe aWnt5a, primary screen, biochemical, biotinylated probe, 635/667 nm fluorescence (AID 1113); conditions: higher = more signal;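 further: score merges 667 nm fluorescence intensity with signal-to-noise per printed feature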
[17] = small-molecule microarray binders of probe aShh, primary screen, biochemical, biotinylated probe, 635/667 nm fluorescence (AID 1114); conditions: higher = more signal;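 further: probe is biotin-labelled aShh protein from a stem cell growth factor screen; measures binding of labelled protein to compounds printed on the slide; score merges feature fluorescence at 667 nm with signal-to-noise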
[18] = small-molecule microarray binders of probe aNog, primary screen, biochemical, biotinylated probe, 635/667 nm fluorescence (AID 1115); conditions: higher = more signal;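 further: probe is biotinylated aNog protein used at 0.15 µg/mL for 1 h at 4 C; z-score combines 667 nm fluorescence of each spot with its signal to noise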
[19] = target: Torsin-1A-interacting protein 1 (Homo sapiens) (UniProt Q5JTV8); experiment: LAP1 binders from COS7 cell lysate, primary screen, small-molecule microarray, 635/667 nm fluorescence (AID 1116); conditions: COS7-hLAP1 lysate binding, 635 nm fluorescence, higher = more signal
[20] = target: Alpha-bungarotoxin (Bungarus multicinctus) (UniProt P60615); experiment: alpha-bungarotoxin binders on microarray, profiling panel, artefact control for SMM control protein annotation, biochemical, small-molecule microarray, Alexa647 label, 635/667 nm fluorescence (AID 1117); conditions: alpha-BTX-A647 binding fluorescence, higher = more signal
Alpha-bungarotoxin (Bungarus multicinctus), sequence (P60615 whole entry, looked up): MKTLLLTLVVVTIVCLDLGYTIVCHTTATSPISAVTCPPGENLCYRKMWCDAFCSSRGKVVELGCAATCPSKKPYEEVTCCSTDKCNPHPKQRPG

Epidermal growth factor receptor (Homo sapiens), sequence (P00533 whole entry, looked up): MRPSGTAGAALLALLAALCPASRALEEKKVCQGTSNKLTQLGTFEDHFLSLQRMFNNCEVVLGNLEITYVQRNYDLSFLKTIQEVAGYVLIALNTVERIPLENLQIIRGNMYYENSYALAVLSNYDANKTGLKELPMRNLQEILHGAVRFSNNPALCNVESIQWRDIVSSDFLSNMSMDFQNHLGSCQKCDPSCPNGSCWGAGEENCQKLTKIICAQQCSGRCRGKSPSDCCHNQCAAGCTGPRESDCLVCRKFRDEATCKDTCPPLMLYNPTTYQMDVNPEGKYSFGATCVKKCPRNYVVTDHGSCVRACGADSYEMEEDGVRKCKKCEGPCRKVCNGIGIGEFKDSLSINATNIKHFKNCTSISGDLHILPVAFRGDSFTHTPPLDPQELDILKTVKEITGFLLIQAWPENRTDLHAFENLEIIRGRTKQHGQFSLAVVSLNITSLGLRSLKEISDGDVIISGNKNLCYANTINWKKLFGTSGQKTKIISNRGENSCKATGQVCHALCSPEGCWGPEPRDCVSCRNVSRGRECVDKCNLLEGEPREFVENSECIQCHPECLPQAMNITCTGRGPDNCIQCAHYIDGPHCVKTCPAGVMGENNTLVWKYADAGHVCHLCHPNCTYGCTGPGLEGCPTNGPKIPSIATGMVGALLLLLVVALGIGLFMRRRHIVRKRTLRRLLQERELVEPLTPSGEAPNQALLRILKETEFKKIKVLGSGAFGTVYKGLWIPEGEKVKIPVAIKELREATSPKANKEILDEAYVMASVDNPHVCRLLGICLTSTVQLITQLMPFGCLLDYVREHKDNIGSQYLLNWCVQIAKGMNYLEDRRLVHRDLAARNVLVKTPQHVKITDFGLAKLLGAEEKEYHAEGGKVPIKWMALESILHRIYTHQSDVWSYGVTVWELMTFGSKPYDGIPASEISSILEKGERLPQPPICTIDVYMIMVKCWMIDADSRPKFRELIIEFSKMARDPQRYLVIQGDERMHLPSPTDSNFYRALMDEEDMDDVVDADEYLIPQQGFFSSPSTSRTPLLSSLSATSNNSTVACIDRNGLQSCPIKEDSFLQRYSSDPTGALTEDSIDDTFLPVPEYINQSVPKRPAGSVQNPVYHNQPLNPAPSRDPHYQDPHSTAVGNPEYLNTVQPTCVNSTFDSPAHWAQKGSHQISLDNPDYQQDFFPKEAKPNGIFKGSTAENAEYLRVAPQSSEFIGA
Dickkopf-related protein 1 (Homo sapiens), sequence (O94907 whole entry, looked up): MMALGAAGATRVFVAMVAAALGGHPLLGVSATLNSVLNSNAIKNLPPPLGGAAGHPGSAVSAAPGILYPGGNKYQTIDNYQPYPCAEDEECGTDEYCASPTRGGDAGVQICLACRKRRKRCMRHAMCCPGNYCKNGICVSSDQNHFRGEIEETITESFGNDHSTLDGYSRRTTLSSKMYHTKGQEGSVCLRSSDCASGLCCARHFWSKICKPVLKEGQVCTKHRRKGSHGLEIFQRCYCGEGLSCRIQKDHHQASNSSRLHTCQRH
Fibroblast growth factor 10 (Homo sapiens), sequence (O15520 whole entry, looked up): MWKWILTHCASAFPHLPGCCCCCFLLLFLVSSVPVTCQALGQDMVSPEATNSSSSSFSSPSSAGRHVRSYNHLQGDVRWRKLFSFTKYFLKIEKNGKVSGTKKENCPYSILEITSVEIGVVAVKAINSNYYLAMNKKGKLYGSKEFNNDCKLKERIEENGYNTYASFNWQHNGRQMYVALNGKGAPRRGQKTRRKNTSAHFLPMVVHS
Torsin-1A-interacting protein 1 (Homo sapiens), sequence (Q5JTV8 whole entry, looked up): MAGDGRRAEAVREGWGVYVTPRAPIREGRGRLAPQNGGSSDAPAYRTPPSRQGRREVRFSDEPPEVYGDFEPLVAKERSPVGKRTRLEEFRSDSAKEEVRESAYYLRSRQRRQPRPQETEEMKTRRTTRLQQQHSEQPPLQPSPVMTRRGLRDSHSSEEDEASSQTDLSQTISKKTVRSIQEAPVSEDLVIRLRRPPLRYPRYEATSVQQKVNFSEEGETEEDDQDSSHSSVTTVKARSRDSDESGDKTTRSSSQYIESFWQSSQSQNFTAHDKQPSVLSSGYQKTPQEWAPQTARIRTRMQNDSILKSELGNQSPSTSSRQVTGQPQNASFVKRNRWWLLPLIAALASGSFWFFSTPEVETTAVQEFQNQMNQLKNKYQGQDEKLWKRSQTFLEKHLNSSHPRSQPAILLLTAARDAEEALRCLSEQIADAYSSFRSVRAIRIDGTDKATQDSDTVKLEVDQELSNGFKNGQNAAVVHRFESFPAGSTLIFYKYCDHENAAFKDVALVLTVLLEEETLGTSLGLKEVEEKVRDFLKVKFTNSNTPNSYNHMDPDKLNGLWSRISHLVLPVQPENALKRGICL
Left-right determination factor 2 (Homo sapiens), sequence (O00292 whole entry, looked up): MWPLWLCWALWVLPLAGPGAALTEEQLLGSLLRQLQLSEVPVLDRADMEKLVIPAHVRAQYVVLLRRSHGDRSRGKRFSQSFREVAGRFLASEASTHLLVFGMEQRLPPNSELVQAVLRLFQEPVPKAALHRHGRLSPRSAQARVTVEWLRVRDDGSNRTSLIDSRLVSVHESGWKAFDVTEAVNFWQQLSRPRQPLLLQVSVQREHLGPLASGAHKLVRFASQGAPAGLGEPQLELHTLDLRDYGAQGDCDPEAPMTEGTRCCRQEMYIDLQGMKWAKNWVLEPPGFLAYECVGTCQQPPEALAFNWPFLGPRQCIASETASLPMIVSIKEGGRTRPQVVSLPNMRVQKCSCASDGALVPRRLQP
Follistatin-related protein 3 (Homo sapiens), sequence (O95633 whole entry, looked up): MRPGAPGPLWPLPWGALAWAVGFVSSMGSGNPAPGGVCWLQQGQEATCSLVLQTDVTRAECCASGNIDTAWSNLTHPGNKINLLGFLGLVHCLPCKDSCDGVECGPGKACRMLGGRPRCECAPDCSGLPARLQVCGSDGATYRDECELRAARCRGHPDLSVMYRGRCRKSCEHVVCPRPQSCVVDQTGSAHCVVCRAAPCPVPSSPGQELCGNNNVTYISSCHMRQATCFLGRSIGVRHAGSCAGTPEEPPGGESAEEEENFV

| SMILES | composite z-score [1] | composite z-score [2] | composite z-score [3] | z-score [4] | composite z-score [5] | composite z-score [6] | composite z-score [7] | composite z-score [8] | composite z-score [9] | composite z-score [10] | composite z-score [11] | z-score [12] | composite z-score [13] | composite z-score [14] | composite z-score [15] | composite z-score [16] | composite z-score [17] | composite z-score [18] | composite z-score [19] | composite z-score [20] |
| --- | --- | --- | --- | --- | --- | --- | --- | --- | --- | --- | --- | --- | --- | --- | --- | --- | --- | --- | --- | --- |
| COc1ccc(O[C@H]2C=C[C@@H](c3ccccc3)O[C@@H]2COC(=O)N2CCCCC2)cc1 | -0.0945 | -0.173 | -0.225 | 0.757 (inactive) | -0.398 | -0.732 | 0.0392 | -0.0999 | 0.0004 | 1.42 | -0.57 | -1.34 | -0.0284 | -0.781 | -1.33 | -0.0512 | -0.0146 | -0.267 | 0.323 | -0.195 |
| COC(=O)C1=CCC(c2cccc(Cl)c2)O1 (stereo not given) | 1.15 | -0.138 | 0.381 | -1.15 (inactive) | 0.044 | -0.842 | -0.412 | -0.578 | -0.476 | 1.09 | 0.387 | -2.31 | 0.106 | 0.0588 | -0.23 | -0.0286 | -0.291 | 0.287 | 0.0692 | 0.648 |
| CCOC(=O)C1=CC[C@H]2C(=O)N(CC)C(=O)[C@@H]12 | 0.762 | -0.146 | -0.242 | -0.253 (inactive) | 1.07 | 0.947 | 0.0746 | 0.933 | 0.0851 | 0.666 | 1.19 | -2.13 | 0.444 | -0.322 | -0.485 | -0.0236 | 0.329 | -0.0184 | 0.184 | 0.431 |
| COCCOC(=O)N1C(=O)[C@@]2(c3cc(C#Cc4ccc(OC)cc4)ccc31)[C@H](C(=O)N1CCN(c3ncccn3)CC1)[C@H]1C(=O)O[C@H](c3ccccc3)[C@H](c3ccccc3)N1[C@@H]2c1ccc(OCCO)cc1 | 0.593 | 0.61 | 0.628 | 0.688 (inactive) | 0.968 | 0.043 | 0.624 | 1.11 | 1.19 | 1.03 | 1.4 | -1.56 | 0.64 | 0.766 | 0.397 | 0.101 | -0.229 | 1.26 | -0.109 | 0.598 |
| COc1ccc(O[C@H]2C=C[C@@H](c3ccccc3)O[C@@H]2COC(=O)CCC(C)=NOC[C@@H](C)[C@H](OCc2ccccc2)C(C)C)cc1 | -0.886 | -0.366 | -0.529 | 0.292 (inactive) | -0.433 | -0.662 | -0.706 | -0.629 | -0.698 | 0.553 | -2.09 | -0.667 | -0.306 | -1.65 | -0.741 | -0.0748 | -0.283 | -0.233 | -0.956 | -1.04 |
| CCOC(=O)CCN1C(=O)[C@H]2[C@H]3[C@H](O)[C@H](O)CC(=NOC[C@@H](O)COCc4ccco4)[C@H]3CC[C@H]2C1=O | 0.413 | 0.0262 | -0.5 | -1.12 (inactive) | 0.449 | 0.596 | 0.328 | 0.608 | 0.433 | 0.0553 | 1.11 | -2.99 | 0.622 | -0.039 | -0.438 | -0.152 | -0.0769 | -0.0446 | 0.0386 | 0.351 |
| C[N+](C)(C)CCCCCCNC(=O)[C@@H]1C[C@@H]2C(=O)N3CCC[C@H]3C(=O)N2[C@@H]1c1cccc(OCCO)c1 | 1.26 | -0.303 | 0.824 | -0.739 (inactive) | -0.0327 | 0.586 | 0.36 | 0.476 | 0.808 | 1.03 | 1.34 | 1.41 | 0.385 | 0.233 | -1.07 | -0.197 | 0.905 | -0.238 | -0.24 | -0.0576 |
| CC(C)[C@@H](OCc1ccccc1)[C@H](C)C=NO[C@H](C)c1cn([C@H](CO)Cc2ccccc2)nn1 | 0.45 | -0.25 | -0.566 | -0.652 (inactive) | 0.503 | 0.562 | 0.173 | 0.474 | 0.804 | -0.172 | 0.639 | -2.09 | 0.521 | -0.211 | -0.669 | -0.156 | -0.0709 | -0.216 | 0.113 | 0.263 |
| CO[C@@H]1COC(=O)CCC[C@@H](C)[C@H](OC)COC(=O)CCC[C@H]1C | 0.691 | -0.224 | -0.755 | 0.349 (inactive) | 0.0939 | 0.534 | 0.379 | 0.715 | 0.731 | -0.0672 | -0.341 | -1.38 | 0.862 | -0.454 | -0.966 | -0.0445 | -0.206 | -0.303 | 0.665 | -0.12 |
| CCc1cc2c(nc1CC)CCN(CCC(C)=NOC[C@@H](O)[C@H]1O[C@@H]3OC(C)(C)O[C@@H]3[C@H]1O)C2 | 0.569 | -0.54 | -0.32 | -0.173 (inactive) | 0.123 | 0.175 | 0.352 | 0.285 | 0.453 | 0.963 | 0.176 | -1.59 | 0.317 | 1.68 | 0.0363 | -0.0607 | -0.16 | -0.238 | 0.455 | 0.677 |
| CCCC=C(CCC)[C@@H](NC(=O)c1ccc(-c2ccccc2)cc1)c1ccc(C(=O)OC)cc1 | 0.407 | 0.245 | 1 | -0.492 (inactive) | -0.316 | 0.472 | -0.237 | 0.0286 | -0.673 | 0.244 | 1.38 | -0.552 | -0.394 | 1.84 | 1.31 | 0.194 | 0.0195 | 1.25 | 0.421 | 0.93 |
| CC[C@@H](c1ccccc1)n1c(=O)n2n(c1=O)[C@H]1[C@H](O)[C@@H]3O[C@@H]3C(=NOCC=C(C)CCC=C(C)C)[C@H]1CC2 | 0.785 | -0.156 | -0.359 | 1.95 (inactive) | 0.524 | 0.412 | 0.446 | 1.27 | 0.916 | 0.619 | 1.21 | -3.62 | 0.827 | -0.0812 | -0.834 | -0.001 | -0.0866 | -0.136 | 0.215 | 0.0806 |
